The nature of experiment [1]: Nuclear factor erythroid 2-related factor 2/antioxidant responsive element (Nrf2/ARE) small molecule agonists: qHTS cell viability counter screen in human keratinocytes (AID 1919968; active means well fitted curve in the direction sought with a large enough effect in the repeat runs; an effect the other way counts as inactive or inconclusive; further: nearly all actives have a fitted effect of over 55% in size). Summed up: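 Measured as CellTiter-Fluor fluorescence, this readout tracks cytotoxicity in the same wells as the ARE-luciferase screen. HaCaT reporter cells (1,500/well) received compounds after a 5 h pre-incubation and were exposed for 23 h.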

The nature of experiment [2]: Nuclear factor erythroid 2-related factor 2/antioxidant responsive element (Nrf2/ARE) small molecule agonists: luciferase reporter gene qHTS assay in human keratinocytes (AID 1919969). Further: nearly all actives have a fitted effect of over 35% in size. Further: potency means the concentration at half of the fitted maximal effect.
Experiment [3] deals with Gonadotropin-releasing hormone receptor (Homo sapiens) (UniProt P30968). The experiment can be described thus: Human gonadotropin-releasing hormone receptor (GnRHR) small molecule agonists, calcium flux assay in GnRHR-HEK293 cells (AID 1920063). Further: nearly all actives have a fitted effect of over 35% in size. The procedure, abridged:
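Fluorescence kinetics (480 nm excitation, 540 nm emission; 3 min, 1 s steps) report calcium mobilisation in human GnRHR-HEK293 cells in agonist mode. Dye incubation: 1 h, 37 C.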

Experiment [4] in a line: G protein-coupled receptor (GPCR) small molecule agonists, calcium flux assay: HEK293 wild type cell line counter screen (AID 1920065). The procedure, abridged:
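Readout: fluorescence at 480 nm excitation/540 nm emission, sampled at 1 s intervals for 3 min. Cells had been cultured 18 h, then dye-loaded 1 h at 37 C before compound or ATP addition.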

Experiment [5] in a line: p53 small molecule agonists, cell-based qHTS assay with human liver microsomes (AID 1963577). The procedure, abridged: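 Fluorescence of the beta-lactamase reporter in p53RE-bla cells, detected with LiveBLAzer substrate (2 h, room temperature, dark), served as the read-out after 16 h compound exposure at 37 C with human liver microsomes and NADPH, each 0.5 mg/mL final.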

Experiment [6] can be described thus: p53 small molecule agonists, cell-based qHTS assay with rat liver microsomes (AID 1963578). Summed up: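 Cells carrying a p53 response element–beta-lactamase reporter were plated and rested 5 h, then dosed with compound in DMSO plus rat liver microsomes and NADPH, each at 0.5 mg/mL final. After 16 h at 37 C, LiveBLAzer substrate was added for 2 h.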
Experiment [7] can be described thus: p53 small molecule agonists, cell-based qHTS assay with rat liver microsomes: qHTS cell viability counter screen (AID 1963580). Further: nearly all actives have a fitted effect of over 45% in size. The procedure, abridged:
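HCT-116 p53RE-bla, 4,000 cells/well, 5 h pre-incubation; cpd + rat liver microsomes 0.5 mg/mL + NADPH 0.5 mg/mL (final); 16 h, 37 C; CellTiter-Glo, 30 min RT; luminescence.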

The nature of experiment [8]: p53 small molecule agonists, cell-based qHTS assay: qHTS cell viability counter screen (AID 1963581). Further: nearly all actives have a fitted effect of over 45% in size. The procedure, abridged: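 In the same plates used for the p53 bla reporter, HCT-116 cells given compounds for 16 h at 37 C received CellTiter-Glo; luminescence was recorded 30 min later at room temperature.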
Experiment [9] can be described thus: p53 small molecule agonists, cell-based qHTS assay (AID 1963582; active means well fitted activation curve with a large enough effect in the signal ratio in the repeat runs, not every such curve was filed as active; the % refers to the signal ratio). The procedure, abridged:
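Compounds are pin-transferred in DMSO onto p53RE-bla cells and incubated 16 h at 37 C. The B/G FRET beta-lactamase substrate is then applied for 2 h at RT and fluorescence recorded.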

For experiment [10], the target named is 5-hydroxytryptamine receptor 2A (Homo sapiens) (UniProt P28223). Put plainly: 5-hydroxytryptamine receptor 2A (HTR2A) small molecule agonists, cell-based qHTS assay (AID 1963587). Further: nearly all actives have a fitted effect of over 30% in size. The procedure, abridged: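 Kinetic calcium-flux fluorescence (2 min, 1 sec intervals) after compound addition in agonist mode. HTR2A-CHO cells were cultured 18 h, then dye-loaded 1 h at 37 C.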

Experiment [11] addresses Muscarinic acetylcholine receptor M1 (Homo sapiens) (UniProt P11229). Put plainly: Cholinergic receptor muscarinic 1 (CHRM1) small molecule agonists, cell-based qHTS assay (AID 1963589). Further: nearly all actives have a fitted effect of over 35% in size. The procedure, abridged: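 Each compound was tested at 15 concentrations across three independent runs on dye-loaded CHO cells stably expressing human CHRM1, reading intracellular calcium fluorescence kinetically at 1 sec intervals.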

Experiment [12] is described as follows: cAMP Responsive Elements (CRE) small molecule agonists, cell-based qHTS assay (AID 1963590). The procedure, abridged:
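Cell line: CRE-bla HEK 293T; medium DMEM/10% dialyzed FBS/0.1 mM NEAA/1 mM pyruvate/25 mM HEPES; 3 h compound exposure; beta-lactamase FRET readout after 2 h substrate loading at RT.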

In experiment [13] the target is D(2) dopamine receptor (Homo sapiens) (UniProt P14416). The experiment can be described thus: Dopamine D2 receptor (DRD2) small molecule agonists, cell-based qHTS assay (AID 1963594). Further: nearly all actives have a fitted effect of over 35% in size. Further: potency means the concentration at half of the fitted maximal effect. The procedure, abridged:
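cAMP accumulation in DRD2-HEK293 cells measured by HTRF after 1 h detection; compounds added 10 min before NKH477 (200nM […]) forskolin-analogue stimulation, 30 min at room temperature, with Ro20-1724 present at 0.1 mM final.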

For experiment [14] the target is unchanged. Put plainly: Dopamine D2 receptor (DRD2) small molecule antagonists, cell-based qHTS assay (AID 1963595; active means well fitted inhibition curve with a large enough effect in the signal ratio in the repeat runs, with a control signal flat; the % refers to the signal ratio). Summed up: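 Readout: HTRF cAMP, cAMP-d2 competing with cellular cAMP for anti-cAMP cryptate, read after 1 h. Cells: DRD2-HEK293. Conditions: 0.1 mM Ro20-1724, 12 nM quinpirole, 200 nM NKH477, 30 min RT.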
Experiment [15] concerns the target KiSS-1 receptor (Homo sapiens) (UniProt Q969F8). Put plainly: Human kisspeptin (KISS1R) small molecule agonists, calcium flux assay in KISS1R-HEK293 cells (AID 1920064; active means well fitted curve in the direction sought with a large enough effect in the repeat runs; an effect the other way counts as inactive or inconclusive). The procedure, abridged:
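Measures KISS1R agonism through calcium-sensitive dye fluorescence in stably transfected HEK293 cells, read for 3 min after pin-tool compound delivery; 15-point titrations in triplicate.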

A short description of experiment [16]: p53 small molecule agonists, cell-based qHTS assay with human liver microsomes: qHTS cell viability counter screen (AID 1963579). Further: nearly all actives have a fitted effect of over 45% in size. The procedure, abridged: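 Cytotoxicity counter screen: p53RE-bla, 4,000 cells/well; 5 h settle, 37 C/5% CO2; cpd + HLM 0.5 mg/mL + NADPH 0.5 mg/mL (final); 16 h, 37 C; CellTiter-Glo, 30 min RT, luminescence.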
The nature of experiment [17]: cAMP Responsive Elements (CRE) small molecule antagonists, cell-based qHTS assay (AID 1963591; active means well fitted inhibition curve with a large enough effect in the signal ratio in the repeat runs, not every such curve was filed as active; the % refers to the signal ratio). Summed up: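 Inhibition of NKH477-driven (0.25 uM final) CRE-beta-lactamase signal in HEK293T cells, 3 h compound exposure at 37 °C, detected by FRET substrate fluorescence.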
Experiment [18] deals with 5-hydroxytryptamine receptor 2A (Homo sapiens) (UniProt P28223). Put plainly: 5-hydroxytryptamine receptor 2A (HTR2A) small molecule antagonists, cell-based qHTS assay (AID 1963586). Further: nearly all actives have a fitted effect of over 45% in size. Summed up:
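Antagonist-mode intracellular calcium assay: DOI (4 nM) added after 5 min compound pre-incubation at room temperature to dye-loaded HTR2A-CHO cells. Fluorescence followed for 3 min, sampled every second.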

Experiment [19] addresses Muscarinic acetylcholine receptor M1 (Homo sapiens) (UniProt P11229). Put plainly: Cholinergic receptor muscarinic 1 (CHRM1) small molecule antagonists, cell-based qHTS assay (AID 1963588). Further: nearly all actives have a fitted effect of over 40% in size. Further: potency means the concentration at half of the fitted maximal effect. The procedure, abridged:
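CHRM1-CHO calcium-flux assay, antagonist mode. Cells were seeded 18 h, dye-loaded 1 h at 37 C and given compound for 5 min at RT, then acetylcholine was added at 50nM. FDSS fluorescence was read 3 min; 15 concentrations, three runs.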

Experiment [20] addresses Beta-2 adrenergic receptor (Homo sapiens) (UniProt P07550). Put plainly: Adrenergic beta2 receptor (ADRB2) small molecule antagonists, cell-based qHTS assay (AID 1963592). Further: series mostly up to about 92 µM; nearly all actives have a fitted effect of over 50% in size. Summed up: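 Cells (CHO, stable ADRB2 overexpression) incubated 18-20hr at 37C; compounds added from DMSO; agonist mix (1nM isoproterenol, 100uM IBMX, 25uM Ro-20-1724) added; 0.5hr RT; d2-cAMP and anti-cAMP-cryptate added; 1hr RT; 665/615 nm read.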

The source of these data is PubChem BioAssay (Tox21).

Results filed as inconclusive are left out. Active and inactive are the calls of the source. Unless noted, the call rests on the fitted dose curve.

Beta-2 adrenergic receptor (Homo sapiens), sequence (P07550 whole entry, looked up): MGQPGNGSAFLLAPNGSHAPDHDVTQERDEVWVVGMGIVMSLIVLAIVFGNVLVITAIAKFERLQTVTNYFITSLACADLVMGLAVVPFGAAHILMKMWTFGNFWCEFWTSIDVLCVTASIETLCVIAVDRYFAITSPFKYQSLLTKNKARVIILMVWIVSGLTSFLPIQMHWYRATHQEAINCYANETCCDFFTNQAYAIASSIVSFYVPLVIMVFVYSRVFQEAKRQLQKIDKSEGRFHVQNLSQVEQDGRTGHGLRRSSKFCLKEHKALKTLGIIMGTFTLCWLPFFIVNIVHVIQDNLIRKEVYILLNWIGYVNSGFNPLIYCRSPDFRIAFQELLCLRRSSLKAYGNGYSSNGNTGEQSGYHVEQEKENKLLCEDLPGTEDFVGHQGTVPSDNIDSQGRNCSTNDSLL
D(2) dopamine receptor (Homo sapiens), sequence (P14416 whole entry, looked up): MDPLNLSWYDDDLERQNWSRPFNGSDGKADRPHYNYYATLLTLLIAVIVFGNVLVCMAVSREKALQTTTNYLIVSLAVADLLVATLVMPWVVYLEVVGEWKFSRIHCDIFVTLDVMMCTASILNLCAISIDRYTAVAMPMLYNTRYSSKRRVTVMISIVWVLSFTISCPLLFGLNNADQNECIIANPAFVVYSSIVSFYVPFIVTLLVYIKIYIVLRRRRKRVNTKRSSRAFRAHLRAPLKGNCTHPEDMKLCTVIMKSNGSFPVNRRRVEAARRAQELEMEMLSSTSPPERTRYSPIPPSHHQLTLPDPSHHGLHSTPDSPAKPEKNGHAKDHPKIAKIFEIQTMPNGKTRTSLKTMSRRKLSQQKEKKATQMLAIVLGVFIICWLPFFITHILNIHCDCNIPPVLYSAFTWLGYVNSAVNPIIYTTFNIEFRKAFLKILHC
Gonadotropin-releasing hormone receptor (Homo sapiens), sequence (P30968 whole entry, looked up): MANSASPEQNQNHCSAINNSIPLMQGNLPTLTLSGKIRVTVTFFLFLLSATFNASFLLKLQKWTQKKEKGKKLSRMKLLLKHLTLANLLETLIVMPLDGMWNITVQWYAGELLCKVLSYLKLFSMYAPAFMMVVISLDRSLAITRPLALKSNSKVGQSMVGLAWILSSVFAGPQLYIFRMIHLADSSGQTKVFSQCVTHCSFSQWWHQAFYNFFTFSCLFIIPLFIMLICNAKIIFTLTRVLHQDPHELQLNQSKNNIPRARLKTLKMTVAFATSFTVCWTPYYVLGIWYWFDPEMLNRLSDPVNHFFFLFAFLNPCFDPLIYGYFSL
5-hydroxytryptamine receptor 2A (Homo sapiens), sequence (P28223 whole entry, looked up): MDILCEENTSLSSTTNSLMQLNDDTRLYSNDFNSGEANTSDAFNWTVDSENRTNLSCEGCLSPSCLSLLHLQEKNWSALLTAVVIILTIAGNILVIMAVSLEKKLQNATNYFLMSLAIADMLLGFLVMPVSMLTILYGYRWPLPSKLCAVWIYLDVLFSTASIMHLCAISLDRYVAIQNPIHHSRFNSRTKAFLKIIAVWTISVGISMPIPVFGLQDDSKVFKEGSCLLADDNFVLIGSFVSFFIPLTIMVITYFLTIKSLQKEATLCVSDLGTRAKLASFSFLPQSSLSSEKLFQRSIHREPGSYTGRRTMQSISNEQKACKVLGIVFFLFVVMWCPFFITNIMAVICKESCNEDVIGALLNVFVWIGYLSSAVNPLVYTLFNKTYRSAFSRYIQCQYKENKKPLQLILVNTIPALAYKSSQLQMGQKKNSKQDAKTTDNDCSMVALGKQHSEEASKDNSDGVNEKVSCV
Muscarinic acetylcholine receptor M1 (Homo sapiens), sequence (P11229 whole entry, looked up): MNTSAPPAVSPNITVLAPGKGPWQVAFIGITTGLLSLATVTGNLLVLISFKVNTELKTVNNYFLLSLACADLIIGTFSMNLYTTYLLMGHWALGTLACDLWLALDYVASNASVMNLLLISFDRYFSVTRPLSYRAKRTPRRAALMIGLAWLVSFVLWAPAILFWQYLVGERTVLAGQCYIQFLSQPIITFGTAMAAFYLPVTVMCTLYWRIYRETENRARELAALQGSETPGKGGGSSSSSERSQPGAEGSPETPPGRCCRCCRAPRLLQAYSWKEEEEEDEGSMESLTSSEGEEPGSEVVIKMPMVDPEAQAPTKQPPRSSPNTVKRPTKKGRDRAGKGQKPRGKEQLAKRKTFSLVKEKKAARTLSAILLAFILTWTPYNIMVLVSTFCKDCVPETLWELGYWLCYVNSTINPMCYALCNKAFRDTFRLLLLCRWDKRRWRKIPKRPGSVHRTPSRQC
KiSS-1 receptor (Homo sapiens), sequence (Q969F8 whole entry, looked up): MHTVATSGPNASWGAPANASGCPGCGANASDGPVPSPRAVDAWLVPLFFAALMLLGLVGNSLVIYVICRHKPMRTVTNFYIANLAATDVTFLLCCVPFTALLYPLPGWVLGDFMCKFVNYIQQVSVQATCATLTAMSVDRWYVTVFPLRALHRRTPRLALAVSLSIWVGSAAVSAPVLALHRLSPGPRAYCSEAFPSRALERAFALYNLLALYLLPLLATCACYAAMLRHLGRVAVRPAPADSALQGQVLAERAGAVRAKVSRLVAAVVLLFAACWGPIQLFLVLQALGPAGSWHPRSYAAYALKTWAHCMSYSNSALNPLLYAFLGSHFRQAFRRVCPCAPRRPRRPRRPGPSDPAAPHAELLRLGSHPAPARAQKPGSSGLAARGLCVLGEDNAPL

On to `CCCOC(=O)Cc1ccc(OCC(=O)N(CC)CC)c(OC)c1`, for which the Potency result in experiment [1], in experiment [2], in [3], in experiment [4], in [5] and in [6] was “inactive” each time. Further, the Potency entry in experiment [7], in experiment [8], in experiment [9], in experiment [10], in experiment [11] and in [12] was “inactive” in each case. In experiment [14], the Potency entry was “inactive”. Further, the Potency in experiment [13] was 0.282 µM (active).

Regarding `CCOP(=S)(OCC)SCSP(=S)(OCC)OCC`, the Potency entry in [1], in experiment [3], in [15], in experiment [16], in [7] and in [8] was “inactive” each time. Further, the Potency entry in [9], in [11], in [17], in experiment [13] and in [14] was “inactive” in each case. Moreover, in [2], the Potency is 68.6 µM (active).

With `O=C1NC(=O)C(=O)C(=O)N1`, the Potency result in experiment [1], in experiment [2], in [3], in [15], in experiment [16] and in experiment [7] was “inactive” each time. For the same compound, the Potency result in [8], in experiment [18], in experiment [10], in experiment [19], in experiment [11] and in [12] was “inactive” throughout. Further, the Potency result in experiment [17] and in experiment [14] was “inactive” throughout.

For `CCCC[N+]1(C)[C@@H]2CC(OC(=O)[C@H](CO)c3ccccc3)C[C@H]1[C@@H]1O[C@@H]12` (stereo not given in full), the Potency result in experiment [1], in experiment [2], in [3], in experiment [4], in experiment [5] and in [16] was “inactive” each time. Further, the Potency entry in [7], in experiment [8], in experiment [9], in experiment [18], in experiment [11] and in [12] was “inactive” in each case. For the same compound, the Potency entry in [17], in experiment [20], in [13] and in [14] was “inactive” throughout. Moreover, the Potency in experiment [19] is 3.65 µM (active).

Turning to `CCC1(C2=NCCN2)Cc2ccccc2O1` (stereo not given), the Potency entry in experiment [1], in experiment [2], in experiment [3], in experiment [4], in [16] and in experiment [7] was “inactive” in each case. Besides, the Potency result in [8], in [18], in experiment [10], in [19], in experiment [11] and in experiment [12] was “inactive” throughout. The Potency result in experiment [20] is “inactive”.

Regarding `O=C(N[C@H]1CN2CCC1CC2)c1ccc2c(c1)OCCO2`, the Potency result in experiment [1], in experiment [2], in experiment [3], in [15], in experiment [16] and in experiment [7] was “inactive” in each case. The Potency entry in experiment [8], in [18], in experiment [10], in experiment [19], in experiment [11] and in experiment [12] was “inactive” each time. Moreover, the Potency result in experiment [20], in [13] and in experiment [14] was “inactive” each time.

Take `ClC(Cl)C(Cl)Cl`: the Potency entry in [1], in experiment [2], in experiment [3], in experiment [4], in [5] and in experiment [16] was “inactive” in each case. Besides, the Potency entry in experiment [7], in [8], in experiment [9], in experiment [10], in experiment [19] and in experiment [11] was “inactive” each time. Moreover, the Potency result in experiment [12], in experiment [17], in experiment [13] and in [14] was “inactive” in each case.

Turning to `Cc1cccc2sc3nncn3c12`, the Potency result in [1], in experiment [2], in [3], in [4], in experiment [5] and in [16] was “inactive” each time. The Potency result in experiment [7], in experiment [8], in experiment [9], in [18], in [10] and in experiment [19] was “inactive” in each case. In addition, the Potency result in experiment [11], in experiment [12], in [17], in [20], in [13] and in [14] was “inactive” throughout.

For the compound `CC#C[C@]1(O)CC[C@H]2[C@@H]3C[C@H](C)C4=CC(=O)CC[C@]4(C)[C@H]3CC[C@@]21C`, the Potency result in experiment [1], in [2], in [3], in [4], in [5] and in [6] was “inactive” each time. Also, the Potency result in [16], in experiment [7], in [8], in experiment [9], in experiment [10] and in [19] was “inactive” each time. The Potency entry in experiment [11], in experiment [20], in experiment [13] and in experiment [14] was “inactive” throughout.
